Assay [1] is described as follows: Nuclear factor erythroid 2-related factor 2/antioxidant responsive element (Nrf2/ARE) small molecule agonists: qHTS cell viability counter screen in human keratinocytes (AID 1919968; active = well fitted curve in the direction sought with a large enough effect in the repeat runs; an effect the other way counts as inactive or inconclusive; note: nearly all actives have a fitted effect of over 55% in size). The essentials: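 Seed 1,500 KeratinoSens cells per well, then incubate 5 h at 37 C/5% CO2. Add compounds in DMSO and incubate 23 h. Add CellTiter-Fluor, wait 1 h and read fluorescence.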

Assay [2] in a line: Nuclear factor erythroid 2-related factor 2/antioxidant responsive element (Nrf2/ARE) small molecule agonists: luciferase reporter gene qHTS assay in human keratinocytes (AID 1919969). Note: nearly all actives have a fitted effect of over 35% in size. Note: potency is the fitted concentration of half-maximal effect. A general note: Reporter assays use an easily measured gene product as a stand-in for the process of interest.
For assay [3], the target named is Gonadotropin-releasing hormone receptor (Homo sapiens) (UniProt P30968). Put plainly: Human gonadotropin-releasing hormone receptor (GnRHR) small molecule agonists, calcium flux assay in GnRHR-HEK293 cells (AID 1920063). Note: nearly all actives have a fitted effect of over 35% in size. The essentials:
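Cells: HEK293 stably expressing human GnRHR. Steps: overnight (18 h) culture, 1 h calcium dye loading at 37 C, compound addition, kinetic fluorescence read at 480/540 nm. Each compound tested at 15 concentrations in triplicate.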

Assay [4] addresses KiSS-1 receptor (Homo sapiens) (UniProt Q969F8). As to the kind of experiment: Human kisspeptin (KISS1R) small molecule agonists, calcium flux assay in KISS1R-HEK293 cells (AID 1920064; active = well fitted curve in the direction sought with a large enough effect in the repeat runs; an effect the other way counts as inactive or inconclusive). The essentials:
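Cells plated and incubated 18 h; dye added, 1 h at 37 C; compounds in DMSO pinned in; signal read at 480/540 nm every second for 3 min. Each compound tested at 15 concentrations in triplicate.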
A general note: Calcium flux is commonly read through the fluorescence of an indicator in the cells.

Assay [5] is described as follows: G protein-coupled receptor (GPCR) small molecule agonists, calcium flux assay: HEK293 wild type cell line counter screen (AID 1920065). Summed up: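 Counter-screen of the Tox21 10K library for non-specific calcium release: dye-loaded cells received compounds in DMSO and were monitored by kinetic fluorescence (480/540 nm, 3 min). Fifteen concentrations, run in triplicate.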

The nature of assay [6]: p53 small molecule agonists, cell-based qHTS assay with human liver microsomes (AID 1963577).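 Note: p53 response element beta-lactamase reporter cells with liver microsomes plus NADPH.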 Summed up:
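p53RE-bla cells; 5 h settle, 37 C/5% CO2; cpd + HLM 0.5 mg/mL + NADPH 0.5 mg/mL (final); 16 h 37 C; LiveBLAzer 2 h RT dark; fluorescence readout.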

Assay [7] can be described thus: p53 small molecule agonists, cell-based qHTS assay with rat liver microsomes (AID 1963578). Note: potency is the fitted concentration of half-maximal effect. The essentials: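 Rat liver microsome activation: microsomes 0.5 mg/mL, NADPH 0.5 mg/mL final; p53RE-bla cells, 16 h 37 C; LiveBLAzer readout, 2 h RT dark.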
On the technique in general: qHTS replaces the single test concentration by a dilution series.

A short description of assay [8]: p53 small molecule agonists, cell-based qHTS assay with human liver microsomes: qHTS cell viability counter screen (AID 1963579). Note: nearly all actives have a fitted effect of over 45% in size. Summed up:
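Luminescent CellTiter-Glo read-out, 30 min at room temperature, gauged cytotoxicity in p53RE-bla cells exposed 16 h at 37 C to DMSO-dissolved compounds with metabolic activation by human liver microsomes and NADPH, each 0.5 mg/mL final.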

Assay [9] is described as follows: p53 small molecule agonists, cell-based qHTS assay with rat liver microsomes: qHTS cell viability counter screen (AID 1963580). Note: nearly all actives have a fitted effect of over 45% in size. The essentials: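 p53RE-bla HCT-116 cells were exposed 16 h at 37 C to compounds with rat liver microsomes (0.5 mg/mL) and NADPH (0.5 mg/mL). Viability was measured in the same wells as ATP content by CellTiter-Glo luminescence.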
Assay [10] is described as follows: p53 small molecule agonists, cell-based qHTS assay: qHTS cell viability counter screen (AID 1963581). Note: nearly all actives have a fitted effect of over 45% in size. Summed up: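 Cells: HCT-116 with p53 response element-driven beta-lactamase. Treatment: 16 h, 37 C, compounds in DMSO. Read: CellTiter-Glo luminescence after 30 min RT.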
The nature of assay [11]: p53 small molecule agonists, cell-based qHTS assay (AID 1963582; active = well fitted activation curve with a large enough effect in the signal ratio in the repeat runs, not every such curve was filed as active; the % refers to the signal ratio). The essentials: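 Quantitative HTS in p53RE-bla cells: after a 5 h settling period, compounds delivered in DMSO were left on cells for 16 h at 37 C, and reporter induction was measured as fluorescence following 2 h substrate loading.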
In assay [12] the target is 5-hydroxytryptamine receptor 2A (Homo sapiens) (UniProt P28223). Put plainly: 5-hydroxytryptamine receptor 2A (HTR2A) small molecule antagonists, cell-based qHTS assay (AID 1963586). Note: nearly all actives have a fitted effect of over 45% in size. Summed up:
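Antagonist-mode intracellular calcium assay: DOI (4 nM) added after 5 min compound pre-incubation at room temperature to dye-loaded HTR2A-CHO cells. Fluorescence followed for 3 min, sampled every second.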

The target is the same in assay [13]. As to the kind of experiment: 5-hydroxytryptamine receptor 2A (HTR2A) small molecule agonists, cell-based qHTS assay (AID 1963587). Note: nearly all actives have a fitted effect of over 30% in size. Summed up:
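CHO cells stably expressing human HTR2A, plated 18 h, loaded with calcium dye 1 h at 37 C. Agonist mode: compounds added and intracellular calcium fluorescence recorded kinetically for 2 min at 1 sec intervals.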

Assay [14] has as its target Muscarinic acetylcholine receptor M1 (Homo sapiens) (UniProt P11229). As to the kind of experiment: Cholinergic receptor muscarinic 1 (CHRM1) small molecule antagonists, cell-based qHTS assay (AID 1963588). Note: nearly all actives have a fitted effect of over 40% in size. Summed up: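 CHRM1-CHO calcium-flux assay, antagonist mode. Cells were seeded 18 h, dye-loaded 1 h at 37 C and given compound for 5 min at RT, then acetylcholine was added at 50nM. FDSS fluorescence was read 3 min; 15 concentrations, three runs.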

Assay [15] shares this target. Put plainly: Cholinergic receptor muscarinic 1 (CHRM1) small molecule agonists, cell-based qHTS assay (AID 1963589). Note: nearly all actives have a fitted effect of over 35% in size. The essentials:
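Agonist-mode qHTS in CHO cells stably carrying human muscarinic M1. Intracellular calcium is tracked by fluorescence every second after compound transfer; each compound runs at 15 concentrations in three independent runs.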

Assay [16] is described as follows: cAMP Responsive Elements (CRE) small molecule agonists, cell-based qHTS assay (AID 1963590). The essentials: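 Agonist mode qHTS in CRE-bla HEK 293T cells: compounds dosed from DMSO for 3 h at 37 C/5% CO2, followed by LiveBLAzer B/G FRET substrate for 2 h at room temperature.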
The nature of assay [17]: cAMP Responsive Elements (CRE) small molecule antagonists, cell-based qHTS assay (AID 1963591; active = well fitted inhibition curve with a large enough effect in the signal ratio in the repeat runs, not every such curve was filed as active; the % refers to the signal ratio). Summed up: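 Antagonist mode: test compounds are co-incubated with the adenylyl cyclase activator NKH477 (0.25 uM final) on CRE-bla HEK293T cells for 3 h at 37 °C, followed by LiveBLAzer substrate loading.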
Assay [18] concerns the target Beta-2 adrenergic receptor (Homo sapiens) (UniProt P07550). As to the kind of experiment: Adrenergic beta2 receptor (ADRB2) small molecule antagonists, cell-based qHTS assay (AID 1963592). Note: series mostly up to about 92 µM; nearly all actives have a fitted effect of over 50% in size. Summed up:
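Cells (CHO, stable ADRB2 overexpression) incubated 18-20hr at 37C; compounds added from DMSO; agonist mix (1nM isoproterenol, 100uM IBMX, 25uM Ro-20-1724) added; 0.5hr RT; d2-cAMP and anti-cAMP-cryptate added; 1hr RT; 665/615 nm read.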

Assay [19] deals with D(2) dopamine receptor (Homo sapiens) (UniProt P14416). As to the kind of experiment: Dopamine D2 receptor (DRD2) small molecule agonists, cell-based qHTS assay (AID 1963594). Note: nearly all actives have a fitted effect of over 35% in size. The essentials:
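HEK293 cells stably expressing human DRD2, pre-treated with PDE inhibitor Ro20-1724 (0.1 mM final) and compound 10 min at room temperature, then stimulated with NKH477 (200nM […]) for 30 min. cAMP read by HTRF (665/620 nm).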

The target is the same in assay [20]. As to the kind of experiment: Dopamine D2 receptor (DRD2) small molecule antagonists, cell-based qHTS assay (AID 1963595; active = well fitted inhibition curve with a large enough effect in the signal ratio in the repeat runs, with a control signal flat; the % refers to the signal ratio). The essentials: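 HEK293 cells stably expressing DRD2 were preincubated with 0.1 mM Ro20-1724, then with compound for 10 min at room temperature. Cells were stimulated with 200 nM NKH477 plus 12 nM quinpirole for 30 min, and cAMP was read by HTRF.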

Several values for one entry are separate records, joined by “and”; a condition that tells them apart may be missing. Equal entries are not always repeated. Inconclusive results are not listed. More than one record can exist for a structure, and the calls need not agree. Activity calls are given as the source filed them. Unless noted, calls come from the whole dose curve.

Among the data in PubChem BioAssay (Tox21) are Potency values, retold here.

Chain of Muscarinic acetylcholine receptor M1 (Homo sapiens) (P11229 whole entry, looked up): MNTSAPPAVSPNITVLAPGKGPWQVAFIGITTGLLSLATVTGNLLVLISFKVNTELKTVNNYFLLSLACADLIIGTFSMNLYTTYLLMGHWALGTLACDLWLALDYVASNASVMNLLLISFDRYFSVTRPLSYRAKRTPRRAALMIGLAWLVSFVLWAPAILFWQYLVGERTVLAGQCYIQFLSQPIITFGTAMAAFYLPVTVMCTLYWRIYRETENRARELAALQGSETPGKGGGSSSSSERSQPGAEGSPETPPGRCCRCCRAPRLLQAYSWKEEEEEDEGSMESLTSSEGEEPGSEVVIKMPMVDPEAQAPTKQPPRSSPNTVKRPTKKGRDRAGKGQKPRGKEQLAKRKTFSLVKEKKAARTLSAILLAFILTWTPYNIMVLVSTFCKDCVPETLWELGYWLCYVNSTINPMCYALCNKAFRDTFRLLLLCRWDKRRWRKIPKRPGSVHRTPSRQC
Chain of D(2) dopamine receptor (Homo sapiens) (P14416 whole entry, looked up): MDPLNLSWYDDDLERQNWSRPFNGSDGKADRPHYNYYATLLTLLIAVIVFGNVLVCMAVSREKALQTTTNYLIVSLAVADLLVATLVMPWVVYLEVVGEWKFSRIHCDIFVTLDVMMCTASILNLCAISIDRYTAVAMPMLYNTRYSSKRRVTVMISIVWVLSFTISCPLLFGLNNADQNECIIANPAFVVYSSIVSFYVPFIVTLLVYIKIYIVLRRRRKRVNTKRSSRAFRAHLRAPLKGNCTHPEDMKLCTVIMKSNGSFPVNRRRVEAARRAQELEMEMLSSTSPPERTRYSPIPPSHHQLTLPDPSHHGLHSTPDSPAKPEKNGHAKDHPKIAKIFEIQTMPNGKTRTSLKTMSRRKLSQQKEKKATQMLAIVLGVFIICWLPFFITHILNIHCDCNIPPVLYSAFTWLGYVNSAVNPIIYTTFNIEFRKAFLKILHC
Chain of Gonadotropin-releasing hormone receptor (Homo sapiens) (P30968 whole entry, looked up): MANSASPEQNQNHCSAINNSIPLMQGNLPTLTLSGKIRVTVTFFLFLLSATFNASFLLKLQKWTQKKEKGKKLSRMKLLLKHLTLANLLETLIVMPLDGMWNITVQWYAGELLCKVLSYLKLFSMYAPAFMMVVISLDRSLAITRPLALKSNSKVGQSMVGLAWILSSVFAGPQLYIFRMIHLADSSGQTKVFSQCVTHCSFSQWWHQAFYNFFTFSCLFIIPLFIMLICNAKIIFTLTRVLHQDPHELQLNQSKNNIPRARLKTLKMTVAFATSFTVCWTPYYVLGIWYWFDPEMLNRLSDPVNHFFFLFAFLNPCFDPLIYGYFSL
Chain of Beta-2 adrenergic receptor (Homo sapiens) (P07550 whole entry, looked up): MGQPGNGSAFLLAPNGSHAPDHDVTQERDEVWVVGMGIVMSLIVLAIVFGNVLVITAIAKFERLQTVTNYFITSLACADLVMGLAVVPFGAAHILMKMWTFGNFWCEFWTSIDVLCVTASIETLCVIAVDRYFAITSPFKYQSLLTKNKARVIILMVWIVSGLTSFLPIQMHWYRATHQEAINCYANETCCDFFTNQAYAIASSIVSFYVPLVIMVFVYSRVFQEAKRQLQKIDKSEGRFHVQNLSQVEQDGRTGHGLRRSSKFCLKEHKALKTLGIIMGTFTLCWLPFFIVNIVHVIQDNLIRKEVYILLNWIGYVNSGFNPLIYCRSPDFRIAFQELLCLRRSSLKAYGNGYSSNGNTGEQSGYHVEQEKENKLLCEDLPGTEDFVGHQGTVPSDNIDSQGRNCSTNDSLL
Chain of KiSS-1 receptor (Homo sapiens) (Q969F8 whole entry, looked up): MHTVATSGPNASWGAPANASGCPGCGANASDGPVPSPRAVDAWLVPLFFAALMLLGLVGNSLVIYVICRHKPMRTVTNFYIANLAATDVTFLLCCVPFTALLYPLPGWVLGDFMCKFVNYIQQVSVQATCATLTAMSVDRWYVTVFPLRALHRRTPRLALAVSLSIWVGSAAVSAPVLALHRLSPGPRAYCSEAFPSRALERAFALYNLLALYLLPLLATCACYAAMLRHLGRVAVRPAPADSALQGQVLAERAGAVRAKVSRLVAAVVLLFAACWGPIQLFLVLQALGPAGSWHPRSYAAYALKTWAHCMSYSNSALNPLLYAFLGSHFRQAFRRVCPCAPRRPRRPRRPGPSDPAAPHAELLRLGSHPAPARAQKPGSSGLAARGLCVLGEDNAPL
Chain of 5-hydroxytryptamine receptor 2A (Homo sapiens) (P28223 whole entry, looked up): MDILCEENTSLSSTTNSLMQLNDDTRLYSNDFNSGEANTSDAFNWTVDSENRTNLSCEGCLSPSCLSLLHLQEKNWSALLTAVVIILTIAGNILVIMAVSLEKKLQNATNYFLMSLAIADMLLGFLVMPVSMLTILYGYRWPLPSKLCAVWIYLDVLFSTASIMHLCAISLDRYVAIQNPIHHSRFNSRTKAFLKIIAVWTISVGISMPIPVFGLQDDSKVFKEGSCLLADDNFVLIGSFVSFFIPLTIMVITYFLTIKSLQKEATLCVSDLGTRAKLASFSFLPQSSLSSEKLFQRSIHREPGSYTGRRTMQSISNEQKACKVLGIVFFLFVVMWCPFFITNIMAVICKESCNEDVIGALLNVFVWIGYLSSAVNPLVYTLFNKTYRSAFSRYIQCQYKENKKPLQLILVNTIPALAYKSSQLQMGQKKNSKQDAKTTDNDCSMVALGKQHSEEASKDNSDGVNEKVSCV

For the molecule `CCN(CC)c1ccccc1`, the Potency result in assay [1], in [2], in assay [3], in [4], in assay [5] and in assay [6] was “inactive” in each case. Also, the Potency result in [7], in assay [8], in assay [9], in [10], in [11] and in [12] was “inactive” in each case. Further, the Potency entry in assay [13], in [14], in [15], in assay [16], in [17] and in assay [18] was “inactive” throughout. The Potency result in assay [19] and in assay [20] was “inactive” in each case.

Consider `CN1C(=O)NC(=O)C(C)(C2=CCCCC2)C1=O` (stereo not drawn), for which the Potency entry in [1], in [2], in [3], in assay [4], in [5] and in assay [6] was “inactive” each time. The Potency entry in assay [7], in [8], in assay [9], in assay [10], in assay [11] and in assay [12] was “inactive” in each case. Besides, the Potency entry in assay [13], in assay [14], in [15], in assay [16], in [17] and in assay [18] was “inactive” throughout. The Potency entry in assay [19] and in assay [20] was “inactive” in each case.

For `CCSC(=O)N1CCCCCC1`, the Potency result in assay [1], in assay [3], in assay [4], in assay [5], in [6] and in [8] was “inactive” in each case. Besides, the Potency result in assay [9], in assay [10], in assay [11], in assay [12], in assay [13] and in [14] was “inactive” throughout. Besides, the Potency entry in assay [15], in [16], in assay [17], in [18], in assay [19] and in [20] was “inactive” throughout. In addition, the Potency in assay [2] was 37.5 µM (active) and inactive; in assay [7], 4.99 µM (active) and 2.57 µM (active).

As to `CC(C)=CC1C(C(=O)OCc2cccc(Oc3ccccc3)c2)C1(C)C` (stereo not drawn), the Potency result in [1], in assay [2], in [3], in [4], in assay [5] and in assay [6] was “inactive” each time. The Potency result in assay [7], in [8], in [9], in assay [10], in assay [11] and in assay [12] was “inactive” throughout. The Potency result in assay [13], in assay [14], in assay [15], in assay [16], in assay [17] and in assay [18] was “inactive” throughout. Moreover, the Potency entry in assay [19] and in assay [20] was “inactive” in each case.

Take `CSc1nnc(C(C)(C)C)c(=O)n1N`: the Potency result in assay [1], in assay [2], in assay [3], in assay [4], in [5] and in assay [6] was “inactive” throughout. Moreover, the Potency result in [7], in assay [8], in assay [9], in [10], in assay [11] and in assay [12] was “inactive” in each case. The Potency result in assay [13], in assay [14], in [15], in assay [16], in [17] and in [18] was “inactive” in each case. For the same molecule, the Potency result in assay [19] and in assay [20] was “inactive” throughout.

With `Cc1ccc([N+](=O)[O-])cc1`, the Potency entry in [1], in assay [2], in [3], in assay [4], in assay [5] and in assay [6] was “inactive” throughout. The Potency result in [7], in [8], in [9], in [10], in [11] and in assay [12] was “inactive” in each case. For the same molecule, the Potency entry in assay [13], in [14], in assay [15], in assay [16], in [17] and in [18] was “inactive” each time. The Potency entry in [19] and in assay [20] was “inactive” in each case.

On to `CCNc1nc(Cl)nc(NC(C)C)n1`, for which the Potency result in assay [1], in assay [2], in assay [3], in assay [4], in assay [5] and in [6] was “inactive” each time. Besides, the Potency entry in [7], in assay [8], in [9], in assay [10], in assay [11] and in assay [12] was “inactive” throughout. The Potency entry in [13], in [14], in assay [15], in assay [16], in [17] and in assay [18] was “inactive” each time.
